Source: PubChem BioAssay (NCATS)
Inconclusive results are not listed. Activity calls are given as the source filed them. Unless noted, calls come from the whole dose curve; as a rule, active = well fitted curve in the direction sought with a large enough effect; inconclusive = small, poorly fitted or top-dose-only effect, or another doubt; inactive = no such curve, though single readings can be large; an effect the other way counts as inactive or inconclusive.

Tests used:
[1] = Primary qHTS for inhibitors of La Crosse Virus (LACV) - induced cell death in SH-SY5Y cells (AID 1508616);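 note: top concentration of the series differs between compounds; higher means more rescue of cells from virus-induced death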
In short: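 SH-SY5Y cells (6000/well) plated 24 h, then given compounds by pin transfer and LACV at 0.01 MOI for 6 days at 37C. Viability measured by ATPLite luminescence, normalized to infected DMSO and uninfected DMSO.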

[2] = target: Calcium and integrin-binding protein 1 (Homo sapiens) (UniProt Q99828); assay: Primary qHTS for Identification of Calcium Integrin Binding Protein 1 (CIB1) Competitor (AID 1508620);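 note: GST tagged CIB1 binding a fluorescein labelled alphaIIb integrin peptide tracer; top concentration of the series differs between compounds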
Sequence of Calcium and integrin-binding protein 1 (Homo sapiens) (Q99828 whole entry, looked up): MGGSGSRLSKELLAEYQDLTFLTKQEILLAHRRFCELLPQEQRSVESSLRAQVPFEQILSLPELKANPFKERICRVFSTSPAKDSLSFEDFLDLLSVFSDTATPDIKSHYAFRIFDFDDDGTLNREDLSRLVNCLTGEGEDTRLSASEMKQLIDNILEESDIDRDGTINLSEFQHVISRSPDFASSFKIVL
In short: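 Fluorescence polarization competition: CIB1-GST (1 uM final) preincubated with compound 15 min at room temperature, then FITC-labeled alphaIIb peptide (100 nM final) added for another 15 min. Polarization read at Ex 480/Em 540.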

[3] = Primary qHTS for small molecule stabilizers of the endoplasmic reticulum resident proteome: Secreted ER Calcium Modulated Protein (SERCaMP) assay (AID 1508630)
In short: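 GLuc-SERCaMP-expressing SH-SY5Y cells, pretreated 16 h with compound, are challenged with thapsigargin to empty ER calcium stores; after 4 h, coelenterazine is added directly to the medium and luminescence is imaged.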

[4] = A High-Content qHTS Against Drug Library for the Identification of Small Molecules that Inhibit DYT1 Early Onset Primary Dystonia-Associated Cell Pathology (AID 1645839; calls by dose curve; note: series mostly up to about 46 µM)
In short: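 Readout: %pathology, the punctate EGFP-TorsinA distribution from imaging, as the primary channel and cell count as the toxicity counterscreen. HEK293 Flp-In cells expressing delE TorsinA were induced with tetracycline and treated with compound for 48 h.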

Measured: Potency

Cc1nc(N)nc(N)c1-c1ccc(Cl)c(Cl)c1
inactive: [1] | [2] | [3]

OCc1cccnc1
inactive: [1] | [2] | [3]

CCN1CCCC1CN (stereo not given)
inactive: all assays above

CC(CC(C#N)(c1ccccc1)C(C)C)N(C)C (stereo not given)
inactive: all assays above

O=C(O)Cc1ccc(OCCNC[C@H](O)c2ccccc2)cc1
inactive: all assays above

COc1cc(/C=C/C(N)=O)cc(OC)c1OC
inactive: all assays above

CCCCCC1Nc2cc(C(F)(F)F)c(S(N)(=O)=O)cc2S(=O)(=O)N1 (stereo not given)
inactive: all assays above

O=c1[nH]c2ccccc2c(=O)n1CCCl
inactive: all assays above

COc1cc(OC)nc(O[C@H](C(=O)O)C(OC)(c2ccccc2)c2ccccc2)n1
inactive: [1] | [2] | [3]

CCC1=C[C@@H]2CN(C1)Cc1c([nH]c3ccccc13)[C@@](C(=O)OC)(c1cc3c(cc1OC)N(C)[C@H]1[C@@](O)(C(=O)OC)[C@H](OC(C)=O)[C@]4(CC)C=CCN5CC[C@]31[C@@H]54)C2
inactive: [1] | [2] | [3]

C#CC(C)(CC)OC(=O)c1ccccc1C(=O)O (stereo not given)
inactive: all assays above

NS(=O)(=O)c1cc(C(=O)NN2C[C@H]3[C@H]4CCC(C4)[C@H]3C2)ccc1Cl
inactive: all assays above

CCN(CC)CC(=O)Nc1c(C)cccc1C(=O)OC
inactive: all assays above

CC(=O)OCC(=O)[C@@]1(O)CCC2C3CCC4=CC(=O)CC[C@]4(C)C3[C@@H](O)C[C@@]21C (stereo not given in full)
inactive: all assays above

CCCCNc1ccc(C(=O)OCCN(CC)CC)cc1
inactive: [1] | [2] | [3]

OC1(c2ccc(Cl)cc2)CCNCC1
inactive: all assays above

O=C(CS(=O)Cc1ccco1)NC/C=C\COc1cc(CN2CCCCC2)ccn1 (stereo not given)
inactive: [1] | [2] | [3]

[O-][n+]1cccc(/C(Cl)=N/OC[C@@H](O)CN2CCCCC2)c1
inactive: [1] | [2] | [3]

CC(NCCC(c1ccccc1)c1ccccc1)c1ccccc1 (stereo not given)
inactive: [1] | [2] | [3]

CCOC(=O)O[C@]1(C(=O)OCCl)CC[C@H]2[C@@H]3CCC4=CC(=O)C=C[C@]4(C)[C@H]3[C@@H](O)C[C@@]21C
inactive: all assays above

CC[C@@]1(O)C(=O)OCc2c1cc1n(c2=O)Cc2c-1nc1ccccc1c2/C=N/OC(C)(C)C
inactive: [1] | [2] | [3]

CCCCC(=O)OCC(=O)[C@H]1[C@H](C)C[C@H]2[C@@H]3C[C@H](F)C4=CC(=O)C=C[C@]4(C)[C@@]3(F)[C@@H](O)C[C@@]21C
inactive: all assays above

Nc1c(I)cc(I)c(C(=O)N(CCC(=O)O)c2ccccc2)c1I
inactive: all assays above

CC(=O)[C@H]1CC[C@H]2[C@@H]3C=CC4=CC(=O)CC[C@@]4(C)[C@@H]3CC[C@]12C
inactive: [1] | [2] | [3]

O=C(O)[C@H](O)[C@@H](O)[C@H](O[C@@H]1O[C@H](CO)[C@H](O)[C@H](O)[C@H]1O)[C@H](O)CO
inactive: all assays above

CN1[C@@H]2CC[C@H]1CC(NC(=O)n1c(=O)[nH]c3ccccc31)C2 (stereo not given in full)
inactive: all assays above

COc1cc(C(=O)OC(COCCC(C)C)CN2CCOCC2)cc(OC)c1OC (stereo not given)
inactive: all assays above

Nc1nc2ccccc2n1Cc1ccc(F)cc1
inactive: all assays above

O=C(O)CCC(=O)OC[C@@H](NC(=O)C(Cl)Cl)[C@H](O)c1ccc([N+](=O)[O-])cc1
inactive: all assays above

Cc1cc(C(C)(C)C)c(O)c(C(C)(C)C)c1
inactive: [1] | [2] | [3]

OCCOCCN1CCN(C(c2ccccc2)c2ccc(Cl)cc2)CC1 (stereo not given)
inactive: [1] | [2] | [3]

OC1(c2ccccc2)CCNCC1
inactive: all assays above

CO[C@@]1(NC(=O)CSC[C@@H](N)C(=O)O)C(=O)N2C(C(=O)O)=C(CSc3nnnn3C)CS[C@@H]21
inactive: all assays above
